High-throughput results as filed in PubChem BioAssay.
Most compounds without a hit are left out; they make up all but 18% or so of the library.
HepG2 viability: kills HepG2 cells in TGF-b inhibitor counter-screen | HepG2 CAGA-GFP viability, ATP luminescence, 18 h | AID 588856 | 0.76% of 410,000 active | Potency, µM (titrated, usually from 46.1 µM), most hits filed as cytotoxic
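CellTiter-Glo luminescence gave cytotoxicity after 18 hours at 37 degrees C. The cells were HepG2 CAGA-GFP in 1% FBS DMEM, stimulated with 500 pg/mL TGF-beta after compound addition. %Activity was normalised to no-cell wells (complete cell-killing) and DMSO (no toxicity), and curves were fitted and classified.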
TGFb SMAD3 inh: TGF-b pathway inhibition; HepG2 CAGA-GFP TGF-b/SMAD3 reporter, GFP fluorescence, 18 h; TGF-beta stimulated, 500 pg/mL final; Potency, µM (titrated, usually from 46.1 µM), actives largely listed as inhibitors; 1.2% of 410,000 active; AID 588855; note: nearly all actives have a fitted effect of over 65% in size
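GFP signal (ex488/em500-530) from TGF-beta-stimulated HEPG2 CAGA-GFP cells, 500 pg/mL final, 18 h at 37 degrees C in DMEM plus 1% FBS, normalized to unstimulated and DMSO-stimulated controls.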
DT40 TDP1 no CPT: qHTS for Inhibitors of human tyrosyl-DNA phosphodiesterase 1 (TDP1): qHTS in cells in absence of CPT; DT40 Tdp1-/- hTDP1 cells, no CPT, ATP luminescence, 48 h; Potency, µM (highest dose often 46.2 µM), actives largely listed as inhibitors; 15% of 420,000 active; AID 686978, 2013; note: nearly all actives have a fitted effect of over 55% in size
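Stably hTDP1-transfected Tdp1-null chicken DT40 cells were treated with library compounds minus camptothecin and grown for at least 48 hr at 37 °C, after which cellular ATP was quantified by luminescence.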
IL1B secr inh: inflammasome signaling inhibition, IL-1 beta readout; THP-1 LPS/ATP IL-1B secretion, AlphaLISA, 16 h; hits give low values; activity change, % at 57.5 µM; 4.7% of 360,000 active; AID 743279; in the data active = activity change below about -50%; inconclusive = mostly about -30% to -49%
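THP-1 cells pretreated 1 hr with compounds (up to 57.5 uM final), then stimulated with LPS (250 ng/mL final) plus ATP (1.25 mM final); secreted IL-1B measured by AlphaLISA after 16 hr, decreased signal indicating inhibition.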
TDP1 inh: TDP1 (human) enzyme inhibition. Potency, µM (series often up to 130 µM), most hits filed as inhibitors. 0.28% of 350,000 active. recombinant TDP1, AlphaScreen DNA substrate cleavage. AID 485290; note: nearly all actives have a fitted effect of over 40% in size
Target sequence (Q9NUW8 whole entry, looked up): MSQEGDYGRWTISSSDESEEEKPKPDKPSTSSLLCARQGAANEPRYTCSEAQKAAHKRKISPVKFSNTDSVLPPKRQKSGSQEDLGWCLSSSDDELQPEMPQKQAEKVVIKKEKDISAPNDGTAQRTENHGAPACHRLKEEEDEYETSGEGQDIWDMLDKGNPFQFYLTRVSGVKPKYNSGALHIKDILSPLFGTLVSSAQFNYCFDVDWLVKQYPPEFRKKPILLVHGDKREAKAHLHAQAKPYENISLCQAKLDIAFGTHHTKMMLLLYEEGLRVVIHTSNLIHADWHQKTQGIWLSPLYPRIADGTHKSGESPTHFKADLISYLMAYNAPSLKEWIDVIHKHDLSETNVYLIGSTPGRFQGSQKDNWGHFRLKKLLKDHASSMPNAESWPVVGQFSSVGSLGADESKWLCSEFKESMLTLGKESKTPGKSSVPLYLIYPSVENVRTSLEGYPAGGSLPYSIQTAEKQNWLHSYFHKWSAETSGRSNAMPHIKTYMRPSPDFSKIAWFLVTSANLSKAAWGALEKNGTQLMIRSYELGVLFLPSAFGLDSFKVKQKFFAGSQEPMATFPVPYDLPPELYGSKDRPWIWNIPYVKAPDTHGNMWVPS
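Recombinant human Tdp1 (E. coli-expressed, 1 nM final) preincubated with compounds 15 min at room temperature, then 5'-biotin/3'-phosphotyrosine-FITC DNA substrate (15 nM final) added for 5 min. AlphaScreen beads (10 ug/ml final) added 10 min; cleavage lowers signal.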
TDP1 cell CPT: growth inhibition of DT40 Tdp1-/-;hTDP1 cells with camptothecin (screen for TDP1 inhibitors) | chicken DT40 Tdp1-/-;hTDP1 cells + 20 nM CPT, ATP luminescence, 48 h | Potency, µM (series often up to 46.2 µM), hits mostly inhibitors | 12% of 420,000 active; note: nearly all actives have a fitted effect of over 55% in size
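Chicken DT40 Tdp1-/- cells complemented with human TDP1, 400 cells/well, exposed to compounds plus 20 nM camptothecin for at least 48 h at 37 C; viability read as ATP content by CellTiter-Glo luminescence.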
Numbers stand for hits; n = inactive; u = inconclusive; x = no result shown. Unless noted, calls come from the whole dose curve; as a rule, active = well fitted curve in the direction sought with a large enough effect; inconclusive = small, poorly fitted or top-dose-only effect, or another doubt; inactive = no such curve, though single readings can be large; an effect the other way counts as inactive or inconclusive.

SMILES	HepG2 viability	TGFb SMAD3 inh	DT40 TDP1 no CPT	IL1B secr inh	TDP1 inh	TDP1 cell CPT
COc1ccc(S(=O)(=O)N2CCC3(CC2)OCCN3S(=O)(=O)c2ccccc2)cc1OC	n	n	n	n	x	u
Cc1nnc(NC(=O)c2cccc(S(=O)(=O)N3CCN(C)CC3)c2)s1	n	n	n	n	x	n
CN(C)c1ccc(/C=C/c2nc3ccccc3s2)c(Cl)c1	n	n	14µM	x	x	u
O=[N+]([O-])c1ccc(N/N=C/c2cccc(O)c2O)cc1	n	n	15µM	u	x	u
CN1C(=O)NC(c2ccc(O)cc2)C2=C1CN(c1cccc3ccccc13)C2=O (configuration not stated)	n	n	n	n	n	n
CCN(CC)CCn1c2ccccc2c2nc3ccc([N+](=O)[O-])cc3cc21	n	n	4.6µM	n	x	8.2µM
O=C(/C=C/c1ccc(F)cc1)NC(=S)NNC(=O)c1cnccn1	n	n	3.3µM	n	n	3.7µM
CCN1CCN(c2ccc(S(=O)(=O)N3CCOCC3)cc2NC(=O)c2cccc([N+](=O)[O-])c2)CC1	n	n	n	n	n	n
Brc1ccc(C2Nc3cccc4cccc(c34)N2)cc1	n	n	n	n	x	u
CCOc1cc(C(=S)N2CCCCC2)ccc1OS(=O)(=O)c1ccc(Cl)cc1	n	n	23µM	n	n	16µM
Cc1ccc(-n2nc(C(=O)NCc3ccc(F)cc3Cl)c3c4ccccc4n(C)c3c2=O)cc1	n	n	u	x	n	n
COc1ccc(CONS(=O)(=O)c2ccc(NC(C)=O)cc2)cc1Cl	n	n	u	n	n	20.6µM
COc1ccc(-n2c(=O)c(CCC(=O)NCCc3ccccc3F)nc3ccccc32)cc1	n	u	u	n	n	u
C=CCSc1nc2ccccc2c(=O)n1Cc1ccccc1	n	n	n	n	n	n
CC(C)(C)OC(=O)C[C@H]1C/C=C\C[C@H](CC(=O)N[C@H](CO)Cc2ccccc2)C(=O)N[C@H](Cc2ccccc2)COC1=O	n	n	23µM	-58	n	23µM
COc1cc(CNCCSc2nnnn2C)cc(Br)c1OCc1ccccc1F	n	n	u	n	n	n
OC(c1cccc(OCc2ccccc2)c1)c1nnc(-c2ccccc2)o1 (configuration not stated)	n	u	18.4µM	u	n	18.4µM
COc1ccc(NC(=O)CSc2nnc(C)n2C2CC2)cc1S(=O)(=O)N1CCOCC1	n	n	n	n	n	n
O=C(OCn1ncc(Br)c(Br)c1=O)c1ccccc1Cl	18µM	13µM	1.5µM	-100	n	1.2µM
CC(=O)c1cccc(NC(=O)CN2C(=O)CCc3cc(S(=O)(=O)N4CCCCC4)ccc32)c1	n	n	n	x	n	n
Cc1ccccc1NC(=S)NC(NC(=O)COc1ccccc1)C(Cl)(Cl)Cl (configuration not stated)	n	n	u	n	n	u
CC1C(=O)CC(c2ccc([N+](=O)[O-])cc2)NC1c1ccc([N+](=O)[O-])cc1 (configuration not stated)	n	n	u	n	n	u
COc1ccc(-c2nc(CCNC(=O)Cc3ccc(F)cc3)cs2)cc1	n	n	18.4µM	x	n	14.6µM
CCOc1ccccc1NC(=O)c1c(NCc2cccs2)sc2c1CCC(C)C2 (configuration not stated)	n	n	18µM	x	n	u
CCOc1ccc2nc(NC(=O)c3cccc(-c4cc5ccccc5oc4=O)c3)sc2c1	n	u	23.1µM	n	n	u
SMILES	HepG2 viability	TGFb SMAD3 inh	DT40 TDP1 no CPT	IL1B secr inh	TDP1 inh	TDP1 cell CPT
CCOc1ccccc1C1CC(=O)Oc2c1c(=O)n(C)c1ccccc21 (configuration not stated)	n	n	n	x	n	n
CCCCn1nc(NC(=O)c2cccc(Cl)c2)c2cc3cccc(C)c3nc21	n	x	u	x	n	u
CC(C)CN1CC2(CCN(C(=O)c3csnn3)CC2)C1	x	x	n	x	x	n
O=C(/C=C/c1ccco1)Nc1cccc(NC(=O)/C=C/c2ccco2)n1	n	n	20.6µM	n	x	23.1µM
O=C(c1csnn1)N1CCC2(CC1)CCN(c1ccccc1)CC2	x	x	u	x	x	n
COc1ccc(/C=C2\N=C(SC)N(c3ccccc3OC)C2=O)cc1	n	n	u	u	n	u
CCS(=O)(=O)c1ncc(Cl)c(C(=O)NCc2ccccc2)n1	n	x	2.3µM	x	n	u
O=S(=O)(c1ccccc1)c1nnn2c1nc(NC1CCN(Cc3ccccc3)CC1)c1cc(Cl)ccc12	n	n	4.1µM	u	n	7.3µM
COc1ccc(CNC(=O)c2ccc(-c3nc(CSc4ccccc4)c(C)o3)cc2)cc1	10µM	u	n	x	n	n
O=C(CSc1nc2ccccc2c(=O)n1-c1cccc(C(F)(F)F)c1)NC1CC1	n	n	u	u	n	18µM
CC(C)(C)C(=O)NCCc1nc2ccccc2n1CCCCOc1ccccc1	n	n	16µM	x	n	u
CCOC(=O)N1CCC(n2c(SCC(=O)N3CCCC3)nc3ccccc3c2=O)CC1	n	n	18µM	n	n	23µM
COc1ccc(NC(=O)CCOc2ccc(C)cc2)c(OC)c1	n	n	n	n	x	n
C/C(=N\Nc1nc2ccccc2s1)c1ccc2c(c1)OCO2	n	u	n	n	n	u
COCCNc1nc(-c2cc(C)c(C)cc2C)cs1	n	n	u	n	n	u
